Screening results (PubChem)
HEK293 tox – cytotoxic in the GLP-1 receptor inverse agonist counter-screen | 410,000 compounds, 0.13% hits | HEK293 cAMP-luciferase reporter cells, luminescence, 24 h | Potency, µM (doses to about 38.3 µM), inactives show at the top dose activity change, negative = inhibition, actives largely listed as inhibitors;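 note: loss of luciferase light is scored as toxicity; % is set by controls: 0 for no effect and ±100 for the full control effect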
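1536-well qHTS counterscreen of the MLSMR; 200 cells/uL, 12 h pre-incubation, 23 nL cpd, 24 h at 37 deg C 5% CO2, luciferase detection reagent, 12 min RT, luminescence. Inhibition = undesired.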
Gal4-VP16 FLuc – Gal4-VP16 reporter inhibition counter-screen; Drosophila S2 Gal4-VP16 UAS-luciferase, luminescence, 20 h; Potency, µM (series often up to 53.6 µM), for inactives: top-dose activity, negative = inhibition, hits mostly inhibitors; 310,000 compounds, 3.5% hits;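 note: Gal4-VP16 expression switched on by copper sulfate through the metallothionein promoter; % is set by controls: 0 for no effect and ±100 for the full control effect; nearly all actives have a fitted effect of over 50% in size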
GLP1R ag – agonists of human GLP-1 receptor; P43220; HEK293 GLP-1R CRE-luciferase, luminescence, 4-6 h; cells express a hypersensitive GLP-1R form; Potency, µM (highest dose often 45.6 µM), for the others: top-dose activation, actives largely listed as activators; 380,000 compounds, 0.007% hits; AID 624172; note: % of control where 0% means no effect
RORg inh – blocks mouse ROR gamma transcriptional activity; P51450; Drosophila S2 Gal4-RORgamma UAS-luciferase reporter, 20 h; Potency, µM (highest dose often 53.6 µM), for the others: at the highest dose activity change, negative = inhibition, hits mostly inhibitors; 310,000 compounds, 5.4% hits; AID 2551; note: % is set by controls: 0 for no effect and ±100 for the full control effect; nearly all actives have a fitted effect of over 60% in size
Target sequence (P51450 whole entry, looked up, the tested form may be a part): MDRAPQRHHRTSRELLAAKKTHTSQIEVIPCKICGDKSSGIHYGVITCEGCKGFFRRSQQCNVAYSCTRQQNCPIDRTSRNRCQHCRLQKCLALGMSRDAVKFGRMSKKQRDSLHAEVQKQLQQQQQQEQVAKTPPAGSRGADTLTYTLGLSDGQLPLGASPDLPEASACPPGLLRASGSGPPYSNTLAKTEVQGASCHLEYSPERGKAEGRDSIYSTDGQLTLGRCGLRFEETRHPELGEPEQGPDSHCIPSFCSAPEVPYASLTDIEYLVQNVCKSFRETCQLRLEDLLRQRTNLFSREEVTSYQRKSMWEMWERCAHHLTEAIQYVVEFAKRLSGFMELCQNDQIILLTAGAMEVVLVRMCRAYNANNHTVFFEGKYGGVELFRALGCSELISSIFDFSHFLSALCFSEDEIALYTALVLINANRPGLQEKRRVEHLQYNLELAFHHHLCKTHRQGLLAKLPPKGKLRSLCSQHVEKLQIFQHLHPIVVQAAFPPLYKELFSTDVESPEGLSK
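Stably transfected Drosophila Schneider cells are the test system, with ROR gamma fused to Gal4 and luciferase under UAS control; luminescence is read after 20 hr of 700 uM copper sulfate induction at ambient temperature.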
GLP1R inv ag – inverse agonists of human GLP-1 receptor. HEK293 GLP-1R CRE-luciferase, luminescence, 24 h; GLP-1R form is constitutively active. Potency, µM (series often up to 38.3 µM), for the others: top-dose activity change, negative = inhibition, most hits filed as inhibitors. AID 624417. 410,000 compounds, 1.6% hits. P43220; note: % is set by controls: 0 for no effect and ±100 for the full control effect; nearly all actives have a fitted effect of over 55% in size
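Readout was luciferase luminescence, measured 12 min after detection reagent at room temperature. Beforehand, GLP-1R reporter HEK293 cells had sat 12 h, then received compounds for 24 hr at 37 deg C.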
Numbers without * were called inactive; ? = inconclusive; nt = not tested or not shown; [ ] = remark or other dose. Sampled rows, rich in hits. Any-hit rate of the full collection: about 5.9%. Calls come from the whole dose curve; as a rule, active = well fitted curve in the direction sought with a large enough effect; inconclusive = small, poorly fitted or top-dose-only effect, or another doubt; inactive = no such curve, though single readings can be large; an effect the other way counts as inactive or inconclusive. Potency is the fitted concentration of half-maximal effect.

SMILES	HEK293 tox	Gal4-VP16 FLuc	GLP1R ag	RORg inh	GLP1R inv ag
O=P(O)(O)OP(=O)(O)O	nt	3.4%	7.0%	-19.5%[10 µM]	nt
O=S(=O)(NC(=S)c1ccccc1)c1ccccc1	-0.4%	nt	-2.2%	nt	-8.6%
NC(=O)CSc1nnc(COc2ccccc2)n1C1CCCCC1	-9.3%	2.2%	-2.4%	14.3%	-6.2%
FC(F)(F)c1cc(CCN2C(=S)NC[C@@H]2CC2CCCCC2)cc(C(F)(F)F)c1	0.2%	6.31µM*	0.8%	2.24µM*	11.1%
CCCC[C@@H]1CCCO[C@@](C(=O)NCCOC)(C(F)(F)F)C1	nt	-5.8%	nt	-5.8%	nt
C=Cc1ccccn1	nt	-3.0%	nt	7.2%	nt
CS/C(N)=N/N=C/c1c(O)ccc2ccccc12	?	7.08µM*	1.8%	0.891µM*	?
Cc1ccccc1-c1nc2scc(CCNS(=O)(=O)c3ccccc3)n2n1	-3.0%	nt	nt	nt	8.5%
Oc1ccc(Nc2nc(-c3ccc(Cl)cc3)nc3ccccc23)cc1	-18.1%	nt	nt	nt	?
O=C(NCCCc1ccccc1)c1ccccc1	3.7%	5.5%	9.3%	12.9%	1.8%
CN(C(=O)CSc1ncnc2sc(-c3ccccc3)cc12)C1CCS(=O)(=O)C1 (configuration not stated)	?	?	-6.3%	11.2µM*	-12.5%
O=C(Nc1ccccc1)Nc1cccc(C(F)(F)F)c1	-11.7%	-6.4%	-0.9%	?	?
CN1CCN(c2ncc3nc(CCc4ccccc4)c(=O)n(Cc4ccc(F)cc4)c3n2)CC1	nt	-24.8%	nt	-43.8%	nt
S=C(Nc1ccccc1)N1N=CCC1c1ccccc1 (configuration not stated)	1.1%	7.94µM*	12.2%	?	-4.3%
Cc1c2ccccc2c(C)c2c1ccc1ccccc12	1.0%	?	10.6%	-5.6%	14.5%
CCc1ccc(NC(=S)N2CCCC(C(F)(F)F)C2)cc1 (configuration not stated)	?	?	15.7%	12.6µM*	-26.4%
CCN(CC)CCOC(=O)c1ccc(NC(=O)CCCN2C(=O)/C(=C\c3cccs3)SC2=S)cc1	?	11.2µM*	-5.4%	11.2µM*	?
O=C(Oc1ccccc1)N1CCC[C@@]2(CCN(c3ccccc3)C2)C1	nt	-1.9%	nt	25.8%	nt
COc1cc(OC)cc(C(=O)NCc2ccc3[nH]c(C)cc3c2)c1	6.9%	-22.8%	7.9%	5.8%	-3.6%
Fc1ccc(NC(=S)NN=Cc2ccccc2Cl)cc1	?	nt	18.7%	nt	?
O=C1COc2ccc(N3C(=O)C=CC3=O)cc2N1	nt	10µM*	nt	6.31µM*	nt
Cc1ccc(NC(=O)C2CCCN(S(=O)(=O)c3ccc4c(c3)CCCC(=O)N4)C2)cc1Cl (configuration not stated)	7.0%	nt	1.0%	nt	?
O=C(Nc1cc(Cl)cc(Cl)c1)C1CC(=O)N(C2CCCC2)C1 (configuration not stated)	-2.9%	nt	2.7%	nt	8.91µM*
COC(=O)CN1C(=O)[C@@H]2[C@H](C1=O)[C@@H]1CC(C(=O)OC)=C[C@@H](C(=O)OC)C3C1=C(C(=O)[C@]3(C)NC(=O)c1ccccc1)[C@@H]2C (some centres not stated)	nt	-15.3%	nt	-9.0%	nt
S=c1nc[nH]c2c1[nH]c1ccccc12	?	0.2%[0.365 µM]	9.2%	11.2µM*	-3.2%
SMILES	HEK293 tox	Gal4-VP16 FLuc	GLP1R ag	RORg inh	GLP1R inv ag
Cn1c(C(C#N)C(=O)Cc2cccc3ccccc23)nc2ccccc21 (configuration not stated)	17.5%	?	8.8%	0.794µM*	-1.1%
Cc1noc(C)c1-c1nccc(N2CCN(C)CC2)n1	nt	4.4%	nt	-15.9%	nt
COc1cc(/C=N/NC(=O)c2cc(C3CC3)[nH]n2)cc(OC)c1OC	-15.4%	-7.0%	11.9%	-13.8%	48.1%
CC(=O)N/C(N)=N/c1nc2cc(C)ccc2o1	-13.1%	?	3.2%	11.2µM*	-5.4%
Cc1cc(C)c(NC(=O)CSc2nc3c([nH]c4ccccc43)c(=O)n2C)c(C)c1	0.3%	nt	nt	nt	4.6%
N=C(N)c1ccc(OCCCOc2ccc(C(=N)N)cc2Br)c(Br)c1	nt	nt	-1.2%	nt	nt
O=C(CCCC[C@@H]1SC[C@H]2NC(=O)N[C@H]12)Nc1ccc(C(=O)O)cc1	nt	-9.0%	nt	6.3%	nt
O=C(CC(=O)c1ccccc1)c1ccccc1	4.3%	7.94µM*	0.0%	3.98µM*	?
COc1cc(NC(=O)CSCc2cnn(-c3ccccc3)c2-n2cccc2)cc(OC)c1	-17.0%	-3.4%	1.2%	?	3.16µM*
Cc1ccn2cc(-c3ccc(O)c(O)c3)nc2c1	-15.3%	12.6µM*	-3.8%	-39.4%	1.6%
CCOc1ccc(/C=C2/SC(=S)N(n3c(C)ccc3C)C2=O)cc1	-25.7%	9.8%	-12.9%	?	7.08µM*
O=C(Nc1ncc(Cc2ccccc2)s1)C1COc2ccccc2O1 (configuration not stated)	-3.1%	2µM*	-2.1%	10µM*	3.0%
COc1ccc(NC(=S)N(CCc2c(C)[nH]c3ccc(C)cc23)Cc2cccs2)cc1	-16.3%	-10.5%	-1.6%	?	?
Nc1nonc1-n1nnc(C(=O)N/N=C/c2ccoc2)c1CSc1ccccc1	-1.3%	?	3.0%	15.8µM*	-7.2%
Cc1ccccc1/C=N/n1c(-c2ccccn2)n[nH]c1=S	2.9%	-18.3%	-2.0%	?	3.6%
CCN(CC)c1c([N+](=O)[O-])ncn1C	-15.1%	1.1%	-8.2%	16.1%	-0.4%
Cc1ccccc1NC(=O)Nc1ccc(C(F)(F)F)cc1	-14.0%	-26.2%	6.0%	-2.9%	4.47µM*
CC(=O)NCC(=O)NC1CCCc2c1cnn2-c1ccc(C(C)(C)C)cc1 (configuration not stated)	-10.0%	-29.7%	-0.4%	?	?
Cc1ccc2c(c1)c1c(n2CC(O)CNC(C)(C)C)CCCC1 (configuration not stated)	-26.4%	5.6%	3.4%	-14.0%	10µM*
CC(C)(C)c1ccc(-n2ncc3c2CCCC3NC(=O)C2(C(N)=O)CC2)cc1 (configuration not stated)	-7.8%	2.51µM*	7.8%	?	?
Cc1cc(C)cc(NC(=S)NN)c1	1.9%	?	5.8%	7.94µM*	-17.5%
CCOc1cc(-c2nccc3cc(OC)c(OC)cc23)cc(OCC)c1OCC	-3.3%	5.62µM*	?	8.91µM*	98.2%
COc1cccc(C2NC(C(=O)O)CCC2C)c1 (configuration not stated)	nt	-10.2%[10 µM]	nt	-4.1%[10 µM]	nt
O=C(/C=C/c1c(F)cccc1Cl)c1ccc(O)cc1	?	2.8%	-1.6%	?	?
CC1=C(C(=O)OCc2ccc(C)cc2)C(c2ccccc2F)CC(=O)N1 (configuration not stated)	1.2%	nt	1.0%	nt	?
Cc1ccc(C(=O)Nc2cccc(C(=O)N/N=C/c3ccc(O)cc3)c2)cc1	-14.3%	?	10.6%	-16.7%	?
Cc1c(C(=O)c2ccccc2)c2ccccn2c1CCc1ccccn1	1.2%	11.2%	-2.7%	-3.4%	?
Cc1ccc(S(=O)(=O)c2ccc([N+](=O)[O-])o2)cc1	5.62µM*	nt	-20.7%	nt	?
